# Compound activity (PubChem)
# Compounds with a hit are over-represented: about 3.7% of the library has one in this group of screens.
# Anthrax LF inh2 = anthrax lethal factor protease inhibition. P15917. multiplex microsphere protease cleavage assay, LF. inhibition, % at 10 µM. hit rate 0.12% among 360,000. AID 588501
# Bead autofluor = flagged as autofluorescent in microsphere protease counterscreen. compound autofluorescence counterscreen, microsphere flow cytometry; stronger effect = higher value. fluorescence intensity (concentration not given with the values). hit rate 3.1% among 360,000; in the data active = fluorescence intensity above about 16000; inconclusive = no clear call, values can overlap the other calls
# BoNT-F LC inh = BoNT F light chain protease inhibition. hit rate 0.22% among 360,000. inhibition, % at 10 µM. Multiplex microsphere protease cleavage assay, flow cytometry; in the data active = inhibition above about 35%, passing the limit was not always enough; inconclusive = no clear call, values can overlap the other calls
# BoNT-A LC inh2 = inhibitors of Botulinum neurotoxin A light chain protease; multiplex microsphere protease substrate cleavage, flow cytometry; inhibition, % at 10 µM; hit rate 0.17% among 360,000; AID 588499
# MazF activator = increases E. coli MazEF RNase cleavage of RNA; P0AE70; FAM/BHQ RNA-DNA oligo cleavage fluorescence, 5 h; activation, % at 20 µM; hit rate 0.32% among 350,000; AID 504720; in the data active = activation above about 50%
# Numbers stand for hits; i = inactive; ? = inconclusive; nt = not tested or not shown. Cut-off read from the data, not from the text of the source, unless noted: active = inhibition above about 30%; inconclusive = no clear call, values can overlap the other calls; inactive = below that.
SMILES,Anthrax LF inh2,Bead autofluor,BoNT-F LC inh,BoNT-A LC inh2,MazF activator
Cc1ccc(C(C)NC(=O)c2c(C)noc2C)cc1C (centres undefined),i,24941,i,i,i
c1cncc(-c2nn3c(Cn4nnc5ccccc54)nnc3s2)c1,i,16144,i,i,i
O=C(c1ccc2c(c1)C(=O)N(Cc1ccco1)C2=O)N1CCOCC1,i,23883,i,i,i
COc1ccc(Cc2c(O)nc(SCC(C)C)[nH]c2=O)cc1,i,i,i,i,i
CC1=C(C(=O)Nc2ccccc2C)C(c2ccc(C)o2)N2C(=O)CSC2=N1 (centres undefined),i,20714,i,i,i
O=c1c2ccccc2[nH]c(=S)n1CCN1CCCC1,i,i,i,i,i
Cc1ccc(S(=O)(=O)n2nc(-c3ccc(Cl)cc3)nc2NCc2ccco2)cc1,i,23333,i,?,i
COc1ccc(CNC(=O)c2noc3c2CCCCC3)cc1,i,21035,i,i,i
CC(=O)C(Cc1ccccc1)NC(=O)COC(=O)c1cc(S(=O)(=O)N2CCOCC2)ccc1F (centres undefined),i,i,i,i,i
O=C(NCc1ccccn1)c1ccco1,i,i,i,i,i
C=CC(C)Sc1nc2c(c(=O)n(C)c(=O)n2C)n1Cc1ccccc1Cl (centres undefined),i,i,i,i,i
CCS(=O)(=O)c1ccc(O)c(NC(=O)COc2ccccc2)c1,i,i,i,i,i
CC[N+](CC)(CC)CCC(O)(c1ccccc1)C1CCCCC1 (centres undefined),i,i,i,i,i
COCCNC(=O)C1CCCN(c2ncccn2)C1 (centres undefined),i,21959,i,i,i
CC(=O)c1sc(NC(=O)C=C(C)C)nc1C,i,17371,i,i,i
CN(C)c1ccc(P(=O)(OCc2ccccc2)C(O)c2cccnc2)cc1 (centres undefined),i,20409,i,i,i
COc1ccccc1-c1nnc(SCC(=O)NC2CCCCC2)o1,i,i,i,i,i
Cn1c(-c2ccc(Cl)nc2)nc2cc(Cl)ccc21,i,i,i,i,i
CN(CCC#N)CC(=O)Nc1ccc(S(N)(=O)=O)cc1,i,i,i,i,i
CC(C)(C)c1csc(SCC(=O)Nc2ccc(Cl)cn2)n1,i,18967,i,i,i
O=C(NCC1CCCO1)c1ccc2c(c1)N(Cc1ccccc1)CCS2 (centres undefined),i,i,i,i,i
Cc1c(C(=O)N2CCC(C)CC2)sc2ncn(CC(=O)N3CCC(C)CC3)c(=O)c12,i,i,i,i,i
COc1ccc(NC(=O)c2sc3ncn(CC(=O)N4CCCCC4)c(=O)c3c2C)cc1OC,i,i,i,i,i
COc1ccc(Nc2nc(N)nc(CSc3nnc(C)s3)n2)cc1,i,i,i,i,i
CCCCCCNC(=O)CCNC(=O)c1cc(OC)c(OC)c(OC)c1,i,22280,i,i,i
SMILES,Anthrax LF inh2,Bead autofluor,BoNT-F LC inh,BoNT-A LC inh2,MazF activator
COC(=O)c1sccc1NC(=O)c1cc(C)on1,i,17750,i,?,i
COc1cccc(CNn2cnnc2)c1OCc1ccccc1F,i,20043,i,?,i
C=CCn1c(SCc2nc3ccccc3[nH]2)nnc1-c1ccc(OC)cc1,i,20347,i,i,i
Fc1ccc(CSc2nnc(-c3cnccn3)n2Cc2ccco2)cc1,i,24676,i,i,i
CCC(=O)c1ccc(OCC(=O)N2CCN(S(=O)(=O)c3ccc(Cl)s3)CC2)cc1,i,i,i,i,i
O=C(CNC(=O)c1ccco1)OCC(=O)c1ccc2c(c1)CCCC2,i,17018,i,i,i
O=C(CSc1nnc(-c2cnccn2)n1Cc1ccco1)c1ccc2ccccc2c1,i,21448,i,?,i
O=C(O/N=C1/CCSc2ccccc21)c1ccc(F)cc1,i,24780,i,?,i
Cc1cccc(CN(C)CCc2ccccn2)c1,i,16809,i,i,i
COc1ccc(-c2noc(-c3cccs3)n2)cc1OC,i,i,i,i,i
COc1ccc(NC(=O)C23CC4CC(C2)CC(n2cnc(Br)n2)(C4)C3)cc1OC,i,16534,i,?,i
NC(=O)CSc1n[nH]c(-c2ccco2)n1,i,i,i,i,i
CN(CC(=O)Nc1ccc(C#N)cc1)Cc1ccc(Cl)cc1,i,i,i,i,i
CN(CC(=O)Nc1ccccc1Cl)C(=O)COC(=O)CCN1C(=O)C2CC=CCC2C1=O (centres undefined),i,i,i,i,i
O=S(=O)(c1ccc(Br)s1)N1CCC(Cc2ccccc2)CC1,i,23471,i,i,i
CN1CCN(S(=O)(=O)c2ccc(-c3ccc(Cl)cc3)cc2)CC1,i,20018,i,i,i
O=[N+]([O-])c1nn(-c2ccc3c(c2)OCCO3)n(O)c1=NCc1ccccc1Cl,i,i,i,i,71.1
O=C(Nc1ccc2c(c1)OCO2)c1ccc(Cl)s1,i,16810,i,i,i
C[C@@H]1CN([C@@H](C)CO)C(=O)c2cc(-c3ccncc3)cnc2O[C@H]1CN(C)C(=O)c1cccc(F)c1,i,i,i,i,i
C=CCn1c(SCC(=O)c2cc(C)n(C(C)COC)c2C)nc2sc(C)c(C)c2c1=O (centres undefined),i,19713,i,?,i
O=C(CN1C(=O)CSc2ccccc21)Nc1ccccc1C(=O)N1CCOCC1,i,22009,i,i,i
CN(Cc1cccc(F)c1)C(=O)c1ccc(S(=O)(=O)N2CCOCC2)cc1,i,i,i,i,i
C=CCNC(=S)NNC(=O)Cn1c(-c2ccccc2)cc(=O)n2ncnc12,32,i,?,i,i
O=C(Nc1ccc(O)cc1)c1cc(S(=O)(=O)N2CCCC2)ccc1Cl,i,20180,i,i,i
CC(C)c1ccc2oc(-c3ccc(NC(=O)c4ncn[nH]4)cc3)nc2c1,i,i,i,i,i
SMILES,Anthrax LF inh2,Bead autofluor,BoNT-F LC inh,BoNT-A LC inh2,MazF activator
CCCCCCSc1cc(-c2nc3cc(C)ccn3c2NC2CCCCC2)ccc1OC,i,i,i,i,i
CCn1ncc(C2=NOC(C(=O)NCc3ccc(OC)cc3)C2)c1C (centres undefined),i,i,i,i,i
COC(=O)c1cccc(NC(=O)c2nn(C(C)C)c(=O)c3ccccc23)c1,i,17352,i,?,i
C=CCn1c(SCC(=O)c2cccs2)nc2sc(CC)cc2c1=O,i,22827,i,i,i
CCOc1ccc(NC(=O)CSCc2cnn(-c3ccccc3)c2-n2cccc2)cc1,i,19959,i,i,i
O=[N+]([O-])c1ccc(Cl)c(/C=N/N2CCN(Cc3ccccc3)CC2)c1,i,21691,i,i,i
CC1=C(C(=O)N2CCOCC2)CC(CC(=O)NCc2cccc3ccccc23)C(=O)N1Cc1ccc(C(C)(C)C)cc1 (centres undefined),i,i,i,i,nt
Cc1cc2oc(=O)cc(CN(C)Cc3ccccc3)c2cc1C,i,i,i,i,nt
CC(C)COP(=O)(c1ccc(N(C)C)cc1)C(O)c1cccnc1 (centres undefined),i,i,?,i,i
